Screening data from PubChem.
PI5P4K alpha inh: inhibitors of human PI5P4K alpha | PI5P4Kalpha enzyme, ADP-Glo luminescence, 60 min; hits give low values | max response, % | 1.2% of 330,000 active | AID 652105; active means max response of -50% or lower; inconclusive means between -30% and -50%; inactive means -30% or higher; further: value at the top dose of about 77 µM
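Reactions run in 0.038 M HEPES pH 7.4, 0.28 mM EGTA, 0.1% CHAPS and 5% DMSO, with PI5P4Kalpha, substrate, compound and 5 microM ATP final, one hour at room temperature. Readout is ADP-Glo luminescence.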
VDR inh: inhibitors of human vitamin D receptor. 0.93% of 400,000 active. Potency, µM, usual class: inhibitors. VDR-SRC2-3 peptide fluorescence polarization, 2 h
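Fluorescence polarization assay measuring small-molecule disruption of VDR binding to the coregulator peptide SRC2-3. Compounds were pin-transferred (23 nl) into the reagent mix and incubated 2 h at room temperature before reading.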
Rango release inh: inhibition of RanGTP-driven Rango-importin beta dissociation; O95149+P62826; Biochemical FRET Rango-importin beta, RanGTP-induced dissociation; Potency, µM (doses to about 46.1 µM); 0.071% of 340,000 active; AID 540253; calls by dose curve; further: nearly all actives have a fitted effect of over 45% in size
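Two FRET readings bracket the reaction: one 5 min after compound meets Rango–importin beta, another 45 min after RanGTP-RCC1 (0.6 uM Ran, 0.2 uM RCC1, 2 mM GTP) is added. Only the second defines inhibition.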
Rango complex inh: prevents formation of the Rango-importin beta complex. Rango CFP/YFP FRET sensor + importin beta, 45 min. Potency, µM (top dose mostly 92.2 µM). 0.031% of 340,000 active; calls by dose curve; further: nearly all actives have a fitted effect of over 15% in size
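Inhibition scored from the CFP 486 nm/YFP 530 nm FRET ratio 45 min after adding 0.125 microM importin beta to 50 nM Rango biosensor preincubated 5 min with compound (room temperature, PBS with DTT, Tween-20, BSA). No-importin wells as positive control.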
GCN5L2 inh: blocks human GCN5L2 histone acetyltransferase; 0.21% of 390,000 active; AID 504327; Potency, µM (top dose mostly 58.9 µM), usual class: inhibitors; GCN5L2 HAT assay, ThioGlo1 CoA-SH fluorescence
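ThioGlo1-coupled HAT assay: 20nM GCN5L2, 70uM acetyl-CoA, 75uM H3(1-25) peptide, pH 7.5. Fluorescence read at 340/540nm at start and after 20 min at room temperature.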
PLK1 PBD block: PLK1 (human) polo-box domain binding inhibition; 2.8% of 360,000 active; Plk1 PBD binding of FITC phosphopeptide, fluorescence polarization; Potency, µM, usual class: inhibitors; P53350; AID 720504; further: series mostly up to about 57 µM; nearly all actives have a fitted effect of over 65% in size
Target sequence (P53350 whole entry, looked up, the tested form may be a part): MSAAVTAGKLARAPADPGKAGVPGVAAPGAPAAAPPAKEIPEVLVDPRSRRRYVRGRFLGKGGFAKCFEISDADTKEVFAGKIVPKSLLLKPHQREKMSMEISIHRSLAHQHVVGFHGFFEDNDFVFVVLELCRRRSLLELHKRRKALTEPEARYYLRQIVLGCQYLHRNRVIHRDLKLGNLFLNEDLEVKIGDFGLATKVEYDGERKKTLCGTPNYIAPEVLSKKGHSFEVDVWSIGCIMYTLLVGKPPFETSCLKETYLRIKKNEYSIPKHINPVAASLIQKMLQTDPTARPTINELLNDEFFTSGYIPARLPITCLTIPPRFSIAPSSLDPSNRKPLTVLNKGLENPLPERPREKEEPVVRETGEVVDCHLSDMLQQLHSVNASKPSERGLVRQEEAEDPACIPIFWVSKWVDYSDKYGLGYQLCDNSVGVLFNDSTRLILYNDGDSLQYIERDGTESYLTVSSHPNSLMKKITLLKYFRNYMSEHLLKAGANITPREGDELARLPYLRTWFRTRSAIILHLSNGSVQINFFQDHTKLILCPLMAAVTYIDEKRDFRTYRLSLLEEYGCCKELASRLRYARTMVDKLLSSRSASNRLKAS
VDR confirm: confirmation of human vitamin D receptor inhibitors; VDR-coactivator inhibition assay, qHTS confirmation; Potency, µM, hits mostly inhibitors; 89% of 840 active; shares compounds with VDR inh
VDR FP: confirmation of human VDR-coactivator binding inhibitors, fluorescein label; shares compounds with VDR inh; VDR-coactivator binding, fluorescein fluorescence polarization; Potency, µM (top dose mostly 57.1 µM), hits mostly inhibitors; 48% of 840 active; AID 602200
VDR bla: confirmation of human vitamin D receptor inhibitors in reporter cells; shares compounds with VDR inh; VDR beta-lactamase reporter cells, FRET ratio; cells co-treated with VDR agonist LG190178; Potency, µM (titrated, usually from 46.1 µM), usual class: inhibitors; 23% of 840 active; AID 602202
VDR cytotox: cytotoxic in counter-screen for VDR inhibitors; shares compounds with VDR inh; cytotoxicity counter-screen, cell viability, qHTS; Potency, µM (doses to about 48.3 µM), hits mostly cytotoxic; 18% of 840 active; further: nearly all actives have a fitted effect of over 75% in size
Each line names hits and unclear results; the compound was inactive in the other large screens (follow-up assays come after a bar, where shown). Only some compounds are listed: those with a hit (about 3.6% of all), similar ones and a draw of the others. Unless noted, the call rests on the fitted dose curve; in most records, active means well fitted curve in the direction sought with a large enough effect; inconclusive means small, poorly fitted or top-dose-only effect, or another doubt; inactive means no such curve, though single readings can be large; an effect the other way counts as inactive or inconclusive.

Cc1cc(S(=O)(=O)Nc2ccc(-c3ccc(N4CCCCCC4)nn3)cc2)c(C)cc1Cl	none (no result: PI5P4K alpha inh, Rango release inh, Rango complex inh, PLK1 PBD block)
O=C(Cn1ncc2c([nH]c3ccccc32)c1=O)N1CCN(c2ccc(F)cc2)CC1	PLK1 PBD block inconclusive
COc1ccccc1NC(c1cccnc1)c1ccc2cccnc2c1O (stereo not drawn)	PI5P4K alpha inh inconclusive, VDR inh 50µM, PLK1 PBD block 3µM | VDR confirm 9.5 | VDR FP inconclusive | VDR bla inactive | VDR cytotox inactive
Cc1cc2nc3ccc(N(C)C)cc3nc2cc1N	PI5P4K alpha inh inconclusive, VDR inh 79.4µM, PLK1 PBD block inconclusive (no result: GCN5L2 inh) | VDR confirm 18.9 | VDR FP inactive | VDR bla inactive | VDR cytotox inconclusive
COc1cccc(-c2ccc3ncnc(NCCNC(C)=O)c3c2)c1	none (no result: PI5P4K alpha inh, Rango release inh, Rango complex inh, PLK1 PBD block)
Cc1ccc(C(=O)c2no[n+]([O-])c2C(=O)c2ccc(C)cc2)cc1	VDR inh inconclusive, PLK1 PBD block inconclusive | VDR confirm 10 | VDR FP 18µM | VDR bla 6.5µM | VDR cytotox 13µM
Cc1c(Cl)cccc1NC(=O)Cn1nnc(-c2nc(-c3ccccc3)no2)c1N	none (no result: PI5P4K alpha inh, Rango release inh, Rango complex inh, PLK1 PBD block)
CCCOC(=O)c1c(NC(=O)C2CCCO2)sc(C(=O)OC)c1C (stereo not drawn)	VDR inh 79µM, PLK1 PBD block 9.5µM | VDR confirm 24 | VDR FP inconclusive | VDR bla inactive | VDR cytotox inactive
CC(C(=O)OCC(=O)NC1CCCCC1)N1C(=O)c2ccccc2C1=O (stereo not drawn)	none
COC(=O)C1=C[C@@H](C(=O)OC)[C@@H]2C3=C(C(=O)C2(C)C)[C@H](c2ccccc2)[C@@H]2C(=O)N(c4ccccc4)C(=O)[C@@H]2[C@@H]3C1	none (no result: PI5P4K alpha inh, Rango release inh, Rango complex inh, GCN5L2 inh, PLK1 PBD block)
CCOCCSc1c(C)cnc2c1c(=O)n(C)c(=O)n2C	none (no result: PI5P4K alpha inh, Rango release inh, Rango complex inh, PLK1 PBD block)
CC(C)CN1C(=O)/C(=C(/C#N)C(=O)NC2CCCCC2)c2ccccc21	VDR inh inconclusive, PLK1 PBD block inconclusive | VDR confirm 2.8 | VDR FP 2.8µM | VDR bla inactive | VDR cytotox inactive
S=C(NNc1ccnc2cc(Cl)ccc12)Nc1ccccc1Cl	VDR inh inconclusive, PLK1 PBD block 15µM | VDR confirm 13 | VDR FP 10µM | VDR bla inconclusive | VDR cytotox inconclusive
CC1(C)Cc2ccccc2C2=NNC(=O)C2=N1	VDR inh 11µM | VDR confirm inconclusive | VDR FP inconclusive | VDR bla inactive | VDR cytotox inconclusive
Cc1ccc(N2CCN(C(=O)c3cn(C)c4ccc(S(=O)(=O)N5CCCC5)cc4c3=O)CC2C)cc1 (stereo not drawn)	none (no result: PI5P4K alpha inh, Rango release inh, Rango complex inh, PLK1 PBD block)
Cc1cc(NC(=O)CSc2nnc(-c3ccccc3)n2Cc2ccco2)no1	none
Cc1cc(C)c(S(=O)(=O)Nc2cc(SCC(=O)O)c(O)c3ccccc23)cc1C	PI5P4K alpha inh -59.5, VDR inh 22.4µM, PLK1 PBD block 1.5µM | VDR confirm 5.32 | VDR FP 11.2µM | VDR bla inactive | VDR cytotox inconclusive
Cc1ccc(C2(C)NC(=O)N(CC(=O)Nc3nc(-c4ccccn4)cs3)C2=O)cc1 (stereo not drawn)	PI5P4K alpha inh -59.1, VDR inh inconclusive, PLK1 PBD block 4.23µM | VDR confirm 11.2 | VDR FP inconclusive | VDR bla inconclusive | VDR cytotox inactive
CCCN1C(=O)S/C(=C\c2ccc(N3CCOCC3)cc2C)C1=O	none (no result: PI5P4K alpha inh, VDR inh, Rango release inh, Rango complex inh, PLK1 PBD block)
CCOC(=O)CNCCC(=O)c1ccc(Br)cc1	VDR inh 50.1µM, Rango release inh inconclusive, Rango complex inh inconclusive, PLK1 PBD block 11.9µM | VDR confirm 21.2 | VDR FP 22.4µM | VDR bla inconclusive | VDR cytotox inconclusive
O=[N+]([O-])c1cccc(S(=O)(=O)N2CCN(c3nc(-c4ccccc4)nc4ccccc34)CC2)c1	none (no result: PI5P4K alpha inh, Rango release inh, Rango complex inh, GCN5L2 inh, PLK1 PBD block)
O=[N+]([O-])c1ccc(Sc2cccc[n+]2[O-])c2nonc12	PI5P4K alpha inh -53, VDR inh 8.9µM, GCN5L2 inh 16µM, PLK1 PBD block 0.95µM | VDR confirm 6 | VDR FP inconclusive | VDR bla 3.7µM | VDR cytotox inconclusive
COc1cc2cccc(OC)c(=O)c2c(O)c1OC	none
CC1=NN(c2ccccc2)C(=O)/C1=C/C=C/c1ccccc1	VDR inh inconclusive, PLK1 PBD block inconclusive
COCc1c(C(=O)OCC(=O)c2ccc[nH]2)oc2ccccc12	none
CC(=O)Nc1cccc(C(=O)/C=C/c2ccc(C)cc2)c1	VDR inh 25µM | VDR confirm 21 | VDR FP inconclusive | VDR bla inconclusive | VDR cytotox inconclusive
COc1ccc(C(Nc2cc(C)ccn2)c2ccc3ccc(C)nc3c2O)cc1 (stereo not drawn)	VDR inh inconclusive, PLK1 PBD block 15µM | VDR confirm 6.3 | VDR FP 3.5µM | VDR bla inactive | VDR cytotox inactive
O=C(O)c1cc(Nc2cc(Cl)c3nonc3c2[N+](=O)[O-])ccc1O	PI5P4K alpha inh inconclusive, VDR inh 3.5µM, PLK1 PBD block 4.7µM | VDR confirm 2.7 | VDR FP inconclusive | VDR bla inactive | VDR cytotox inactive
COc1ccc(S(=O)(=O)CC(=O)c2cc3cc(Br)ccc3oc2=O)cc1	PI5P4K alpha inh -75.2, VDR inh inconclusive, Rango complex inh inconclusive, GCN5L2 inh inconclusive, PLK1 PBD block 1.68µM | VDR confirm 10 | VDR FP 3.98µM | VDR bla inactive | VDR cytotox inactive
CCC(Sc1nc2c(sc3ccccc32)c(=O)n1CCCC(=O)NC1CCCC1)C(=O)Nc1cccc(OC)c1 (stereo not drawn)	none (no result: PI5P4K alpha inh, Rango release inh, Rango complex inh, PLK1 PBD block)
N#CC1=C(N)C(C#N)(C#N)C(c2cccnc2)C2CN(C(=O)OCc3ccccc3)CC=C12 (stereo not drawn)	VDR inh 20µM, Rango release inh inconclusive, Rango complex inh inconclusive | VDR confirm 12 | VDR FP inconclusive | VDR bla inactive | VDR cytotox inactive
Cc1sc(NC(=O)COc2ccccc2)c(C#N)c1C	VDR inh 50.1µM, GCN5L2 inh inconclusive, PLK1 PBD block 7.52µM | VDR confirm 23.8 | VDR FP inconclusive | VDR bla inactive | VDR cytotox inactive
CCOC(=O)c1sc(NC(=O)c2ccncc2)c(C#N)c1C	PI5P4K alpha inh inconclusive, VDR inh 44.7µM, GCN5L2 inh inconclusive, PLK1 PBD block 3.77µM | VDR confirm 3.77 | VDR FP inconclusive | VDR bla inactive | VDR cytotox inconclusive
Cc1cc(C)n(CC(C)NC(=O)c2cc(COc3ccc(F)c(F)c3)on2)n1 (stereo not drawn)	none
